Source: PubChem BioAssay (NCATS)
Records with an inconclusive call do not appear. Entries that show only a call come without a potency. Calls of active or inactive are those of the source. The call rests on the fitted dose curve; in most records, active means well fitted curve in the direction sought with a large enough effect; inconclusive means small, poorly fitted or top-dose-only effect, or another doubt; inactive means no such curve, though single readings can be large; an effect the other way counts as inactive or inconclusive.

How the values were obtained:
MCC-13 = experiment: qHTS assay to identify novel small-molecules to repurpose for Merkel cell carcinoma treatment (AID 1296009); details: MCC and control cell lines, CellTiter-Glo viability, 72 h; series mostly up to 46 µM; further: nearly all actives have a fitted effect of over 60% in size; further: potency means the concentration at half of the fitted maximal effect
How it was run: (§1)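 qHTS format: cells treated with library compounds in DMSO across 8 (NPC) or 11 (MIPE) concentrations. Readout after 72 hr at 37 degree celsius was CellTiter-Glo luminescence.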

MCC-26 = experiment: as above; details: MCC and control cell lines, CellTiter-Glo viability, 72 h; series mostly up to 46 µM
How it was run: as §1

MKL-1 = experiment: as above; details: MCC and control cell lines, CellTiter-Glo viability, 72 h; series mostly up to 46 µM
How it was run: as §1

MKL-2 = experiment: as above; details: MCC and control cell lines, CellTiter-Glo viability, 72 h; series mostly up to 46 µM
How it was run: as §1

UISO = experiment: as above; details: MCC and control cell lines, CellTiter-Glo viability, 72 h; series mostly up to 46 µM
How it was run: as §1

WaGa = experiment: as above; details: MCC and control cell lines, CellTiter-Glo viability, 72 h; series mostly up to 46 µM
How it was run: as §1

C33A = experiment: Primary qHTS to identify gynecologic anti-cancer compounds using libraries of approved drugs and bioactive compounds (AID 1345084); details: Gynecologic cancer cell panel viability, ATPlite luminescence, 48 h; series mostly up to 57.5 µM; further: nearly all actives have a fitted effect of over 55% in size
How it was run: (§2)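 Luminescence from the ATPlite ATP-monitoring reagent indicates viable cell number; lower signal means cytotoxicity. Cells received compound 16 h after seeding and were exposed for 48 h across five concentrations.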

CAOV3 = experiment: as above; details: Gynecologic cancer cell panel viability, ATPlite luminescence, 48 h; series mostly up to 57.5 µM
How it was run: as §2

CASKI = experiment: as above; details: Gynecologic cancer cell panel viability, ATPlite luminescence, 48 h; series mostly up to 57.5 µM
How it was run: as §2

| Compound | Potency (MCC-13) | Potency (MCC-26) | Potency (MKL-1) | Potency (MKL-2) | Potency (UISO) | Potency (WaGa) | Potency (C33A) | Potency (CAOV3) | Potency (CASKI) |
| --- | --- | --- | --- | --- | --- | --- | --- | --- | --- |
| COc1ccc(OC)c(CC(C)N)c1 (stereo not given) | inactive | inactive | inactive | inactive | inactive | inactive | inactive | inactive | inactive |
| Nc1ccccc1C(=O)OCC(O)CO (stereo not given) | inactive | inactive | inactive | inactive | inactive | inactive | inactive | inactive | inactive |
| CCCCCCCCC(=O)NCc1ccc(O)c(OC)c1 | inactive | inactive | inactive | inactive | inactive | inactive |  | inactive | inactive |
| CN1CCC(N(Cc2ccccc2)c2ccccc2)CC1 | inactive | inactive | inactive |  | inactive |  | inactive | inactive | inactive |
| NC1(c2ccccc2)CCCCC1 | inactive | inactive | inactive |  | inactive |  |  | inactive | inactive |
| c1ccc2c(c1)Sc1ccccc1N2CC1CN2CCC1CC2 (stereo not given) |  |  | 23.7 µM (active) | 11.9 µM (active) | 26.6 µM (active) |  |  |  |  |
| C[C@@H]1O[C@@H](O[C@@H]2C=C3CC[C@@H]4[C@H](CC[C@]5(C)[C@@H](c6ccc(=O)oc6)CC[C@]45O)[C@@]3(C)CC2)[C@H](O)[C@H](O)[C@H]1O | 0.0033 µM (active) |  | 0.0094 µM (active) | 0.0084 µM (active) | 0.0038 µM (active) | 0.0027 µM (active) |  |  |  |
| CC#C[C@]1(O)CC[C@H]2[C@@H]3C[C@H](C)C4=CC(=O)CC[C@]4(C)[C@H]3CC[C@@]21C | inactive | inactive | inactive |  | inactive |  | inactive | inactive | inactive |
| C=CCOC(Cn1ccnc1)c1ccc(Cl)cc1Cl (stereo not given) | inactive | inactive | inactive |  |  | inactive | inactive | inactive | inactive |
| C=CC[C@]1(O)CC[C@H]2[C@@H]3CCC4=CC(=O)CCC4=C3C=C[C@@]21C | inactive | inactive | inactive |  | inactive |  |  | inactive | inactive |
| CC(=O)OC1(c2ccccc2)CCN(CCc2ccccc2)CC1 |  |  | inactive |  | 24.8 µM (active) |  | inactive |  |  |
| CN1C(=O)CN=C(c2ccccc2)c2cc(Cl)ccc21 |  | inactive | inactive | inactive | inactive | inactive | inactive |  | inactive |
| CC[C@H]1C[C@H]2[C@@H]3CCC4=CC(=O)CC[C@@H]4[C@H]3CC[C@]2(C)[C@H]1O | inactive | inactive | inactive |  | inactive | inactive |  |  | inactive |
| C[C@]12Cc3nonc3C[C@@H]1CC[C@@H]1[C@@H]2CC[C@@]2(C)[C@H]1CC[C@]2(C)O | inactive | inactive |  |  |  | 18.8 µM (active) | inactive | inactive | inactive |
| Clc1ccc(CO/N=C(\Cn2ccnc2)c2ccc(Cl)cc2Cl)c(Cl)c1 |  | inactive |  |  |  |  | inactive | inactive | inactive |
| O=C(CCl)c1ccc(Cl)cc1Cl | inactive | inactive |  |  | inactive |  | inactive | inactive | inactive |
| CC(CC(C#N)(c1ccccc1)c1ccccc1)N(C)C (stereo not given) |  | inactive | inactive |  |  | 43.3 µM (active) | inactive | inactive | inactive |
| N#Cc1nn(-c2c(Cl)cc(C(F)(F)F)cc2Cl)c(N)c1S(=O)C(F)(F)F (stereo not given) | inactive | inactive |  | 23.7 µM (active) |  |  | inactive | inactive | inactive |
| COc1ccc2c(C(=O)c3ccc(Cl)cc3)c(C)n(CC(=O)O)c2c1 |  |  |  |  | 26.6 µM (active) |  | inactive | inactive | inactive |
| CC[C@]1(O)CC[C@H]2[C@@H]3CCC4=CCCC[C@@H]4[C@H]3CC[C@@]21C |  | inactive | inactive | inactive |  | inactive |  |  | inactive |
